HPGD block: qHTS Assay for Inhibitors of HPGD (15-Hydroxyprostaglandin Dehydrogenase). Potency, µM, without a hit: top-dose activity change, negative = inhibition, actives largely listed as inhibitors. actives 4.3% (n = 150,000). 15-hydroxyprostaglandin dehydrogenase [NAD(+)] (Homo sapiens), P15428. purified HPGD, NADH fluorescence kinetic, PGE2 substrate; also: potency is read from the fitted curve at half-maximal effect
Target sequence (P15428 whole entry, looked up): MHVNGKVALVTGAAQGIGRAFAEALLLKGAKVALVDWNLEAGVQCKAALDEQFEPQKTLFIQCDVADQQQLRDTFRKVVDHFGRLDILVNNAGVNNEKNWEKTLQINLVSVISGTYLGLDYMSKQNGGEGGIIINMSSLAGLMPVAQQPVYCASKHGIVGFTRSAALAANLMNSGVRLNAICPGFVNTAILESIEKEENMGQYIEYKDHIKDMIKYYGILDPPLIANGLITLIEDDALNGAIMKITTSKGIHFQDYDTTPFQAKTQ
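NADH formation kinetics: reaction with 30 uM PGE2 and 1 mM NAD+ (final), 20 nM enzyme, Tris-HCl pH 8 with Tween 20, after 15 min compound preincubation at room temperature. Fluorescence change, last versus first of five reads.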
ALDH1A1 block: qHTS Assay for Inhibitors of Aldehyde Dehydrogenase 1 (ALDH1A1); Aldehyde dehydrogenase 1A1 (Homo sapiens), P00352; Purified ALDH1A1, NADH fluorescence, propionaldehyde substrate; Potency, µM (top dose mostly 75.3 µM), for the others: at the highest dose activity, negative = inhibition, hits mostly inhibitors; actives 7.3% (n = 220,000);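 also: potency is read from the fitted curve at half-maximal effect; plate controls were no enzyme wells and a reference inhibitor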
PNC assembly inh: High Content Assay for Compounds that inhibit the Assembly of the Perinucleolar Compartment. activity change (PNC), negative = inhibition, % at 10 µM. PC3M PTB-GFP, PNC prevalence imaging, 16 h; hits give low values. AID 2417, 2010. actives 3.1% (n = 140,000);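 active = readout at or below -70, meaning at least 70% loss of cells showing the perinucleolar compartment, a nuclear body marking cancer cells; inconclusive = readout between -30 and a set limit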;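 also: plate controls were DMSO wells for no effect and camptothecin positive control wells for full effect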
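Read-out is percentage of cells bearing a perinucleolar compartment, from automated 20x imaging of fixed, Hoechst-stained PC3M PTB-GFP cells. Cells were seeded 4 h, then exposed 16 h to compound (23 nl of library stock) in duplicate plates.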
IMPase Li inh: qHTS Assay for Identifying the Cell-Membrane Permeable IMPase Inhibitors: Potentiation with Lithium | Potency, µM (doses to about 59.4 µM), without a hit: at the highest dose activity, negative = IMPase inhibition, actives largely listed as inhibitors | AID 1457, 2008 | actives 0.35% (n = 210,000) | CHO-M1 cells, IP1 TR-FRET (IP-One), carbachol + lithium; active = well fitted inhibition curve with a large enough effect; inconclusive = small, poorly fitted or top-dose-only effect; inactive = no such curve, though single readings can be large or run the other way;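 also: IP1 builds up when IMPase is blocked and the TR-FRET signal falls; potency is read from the fitted curve at half-maximal effect; plate controls were basal vehicle for no effect and high inhibitor control for full effect; nearly all actives have a fitted effect of over 50% in size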
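Test compounds were applied to CHO-M1 cells previously cultured for 16–30 h at 2000 per well. A small lithium amount accompanied them; after 30 min at 37C, IP1 was quantified by TR-FRET.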
IMPase cell inh: qHTS Assay for Identifying the Cell-Membrane Permeable IMPase Inhibitors. Inositol monophosphatase 1 (Rattus norvegicus), P97697. CHO-M1 cells, IP1 accumulation, HTRF TR-FRET ratio. inhibition (IP1 accumulation), % at 46.1 µM. 120,000 tested, under 10 active. AID 901, 2007; active = well fitted curve in the direction sought with a large enough effect in the signal ratio, not every such curve was filed as active; inconclusive = small, poorly fitted or top-dose-only effect, or a change in a side signal; inactive = no such curve, though single readings can be large or run the other way; the % refers to the signal ratio;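 also: cells stimulated with carbachol in lithium chloride buffer; plate controls were DMSO basal wells for no effect and reference inhibitor wells for full effect; higher means more IMPase inhibition seen as more IP1 and lower FRET ratio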
Target sequence (P97697 whole entry, looked up): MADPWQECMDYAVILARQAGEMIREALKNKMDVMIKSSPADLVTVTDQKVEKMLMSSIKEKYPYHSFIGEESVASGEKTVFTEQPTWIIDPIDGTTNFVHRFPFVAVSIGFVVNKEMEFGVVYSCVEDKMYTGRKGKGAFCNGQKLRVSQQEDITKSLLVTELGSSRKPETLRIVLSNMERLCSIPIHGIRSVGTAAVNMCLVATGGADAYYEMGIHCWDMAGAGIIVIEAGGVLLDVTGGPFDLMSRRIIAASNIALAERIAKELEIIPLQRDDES
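Elevated IP1 in lysates lowers TR-FRET signal (665/620 ratio and 620 channel reported). Cells were CHO-M1, given carbachol (50 uM as added) plus 50mM LiCl, pH 7.4, 30 min, 37C; compounds titrated up to 46 uM; AC50 by Hill equation.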
* = called active by the depositor; ? = inconclusive; / = no result given; ! = not confirmed by another sample; [ ] = another dose, or the depositor's remark. Compounds with a hit are over-represented: about 11% of the library has one in this group of screens. Unless noted, calls follow the shape of the dose curve; as a rule, active = well fitted inhibition curve with a large enough effect (not every such curve was filed as active); inconclusive = small, poorly fitted or top-dose-only effect, or another doubt; inactive = no such curve, though single readings can be large or run the other way. Unless noted, % is scaled to controls: 0 for no effect and ±100 for the full control effect.

SMILES	HPGD block	ALDH1A1 block	PNC assembly inh	IMPase Li inh	IMPase cell inh
O=C(O)COc1ccc(C(=O)c2ccccc2)cc1	/	1.1%	/	-3.8%	/
Cc1ccc(C)c2[nH]c(=O)c(CCNC(=O)c3ccc(S(=O)(=O)N(C)C)cc3)cc12	-4.5%	22.4µM*	-4.9	34.2%[38.3 µM]	3.7
CCOc1cccc2cc(C(=O)N3CCN(C/C=C/c4ccccc4)CC3)c(=O)oc12	-21.3%	14.1µM*	66.6	2.5%	6.7
Cc1cc(O)c2c(-c3ccccc3)cc(=O)oc2c1	-14.0%	?	?	34.1%[38.3 µM]	10.7
COc1ccc(CN2C(=O)c3cccnc3C2Nc2ccc(C)cc2)cc1 (configuration not stated)	-13.6%	0.7%	-18.5	19.3%[38.3 µM]	5.7
Cc1cc(NC(=O)Cn2nc([N+](=O)[O-])c(Br)c2C)no1	/	-2.1%	/	9.4%	/
O=C(N/N=C/c1ccccn1)c1sc2ccccc2c1Cl	/	11.2µM*	/	/	/
O=C(CSc1ccccn1)N/N=C/c1c[nH]c2ccccc12	/	-0.9%	/	6.1%	/
CCCCCCCCCCCCCCCCOC[C@H](COP(=O)([O-])OCC[N+](C)(C)C)OC(=O)NC	-7.3%	-0.6%	/	-4.7%	/
COc1cccc(C(=O)NC(=S)Nc2ccc(Cl)c(C(=O)O)c2)c1	-17.4%	?	33.2	-6.7%[38.3 µM]	7.5
Cn1c(Cc2ccccc2)nnc1SCC(=O)Nc1ccccc1N1CCOCC1	-3.1%	7.0%	21.3	4.8%	8.8
CC(=O)c1cccc(NC(=O)c2ccco2)c1	-2.8%	-1.1%	33.6	-5.3%[38.3 µM]	1.7
CCCOc1ccc([C@@H]2C3CN(C(=O)OCC)CC=C3C(C#N)=C(N)C2(C#N)C#N)cc1OC (some centres not stated)	-9.4%	-15.2%	-81.2*	-5.8%	8.0
CCCc1cc(C(=O)NNC(=S)Nc2cccc(C)c2)cs1	?	10µM*	-20.1	-2.3%	/
COC(=O)N/N=C/c1ccc(OC(=O)c2ccco2)c(OC)c1	/	3.7%	/	/	/
CC(=O)c1ccc(N2CCN(C(=O)c3ccc4c(=O)n(-c5ccccc5)c(=O)[nH]c4c3)CC2)cc1	-28.9%	14.1µM*	-107.6*	3.9%	-1.6
CN1CCN(c2ncc3nc(-c4cccs4)c(=O)n(CCc4ccccc4)c3n2)CC1	/	?	/	6.5%	/
Cc1ccc(NCc2nnc(SCC(=O)NCc3ccco3)n2CC2CCCO2)c(C)c1 (configuration not stated)	-1.3%	-15.3%	31.2	30.8%[38.3 µM]	-2.3
CC/C(=N/Nc1ccccc1C)c1cnnc(SC)n1	-21.5%	7.94µM*	16.5	-2.5%	/
COc1ccccc1N1CCN(C(=O)c2sc3nc(-c4ccccc4)cn3c2C)CC1	-4.8%	5.4%	-95.2*	3.1%	1.6
Fc1ccccc1CSc1nnc(-c2ccccc2)o1	10µM*	-13.3%	?	31.2%[38.3 µM]	15.6
O=C(O)CCCN=Cc1c(O)c2ccccc2oc1=O	/	?	/	-13.4%	/
O=C(CSc1ncn(-c2ccccc2)n1)Nc1nc2ccccc2s1	22.4µM*	12.6µM*	30.7	21.9%[38.3 µM]	5.5
O=C(O)COc1ccc(/C=N/n2c(COc3ccccc3)nc3ccccc3c2=O)cc1	/	?	-115.2*	/	-2.9
COc1ccc(S(=O)(=O)N2CCC(C(=O)N3CCOCC3)CC2)cc1	-7.2%	-2.3%	-100.0*	4.1%	1.9
Cc1cccc(OCCCN2C(=O)C(=O)c3cc(C)ccc32)c1	/	0.1µM*	/	0.6%	/
COc1ccc(-n2c3c(cc(C(=O)NNc4ccccc4)c2=O)C(=O)CC(C)(C)C3)cc1	/	?	/	8.8%	/
COC(=O)c1ccccc1NC(=O)CSc1nnc(-c2ccncc2)o1	-20.7%	17.8µM*	3.9	28.3%[38.3 µM]	0.9
O=C(NN=C1CCCC1)C1COc2ccccc2O1 (configuration not stated)	/	-6.3%	/	3.6%	/

Assay outcomes from PubChem BioAssay.
